Laboratory results reported in the supplement of paper PMC10849652.
About 7,900 targets were measured; listed, in parts, are those with a hit and a random draw of the rest. About 0.6% of all pairs of compound and target were hits. Values without a mark were called inactive.

Experiments:
Assay in all cases: log2 fold change, soluble protein after heating vs DMSO (PISA); higher = thermal stabilisation; K562 cells, 10 uM, 30 min; active = over 0.2 and 3.5 SD of the protein, either way, in both replicates (recomputed)
[1] = compound: CC1=C(C=C(C=C1)NC(=O)C2=CC(=CC=C2)C(C)(C)C#N)NC3=CC4=C(C=C3)N=CN(C4=O)C
Outline: (§1)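 K562 cells at 2×10^6 cells/mL were treated with 10 μM compound for 30 min. Aliquots were heated for 3 min across 48°C-58°C, pooled, and extracted in PBS with 0.5% NP-40 at 4°C; soluble protein was the supernatant after 21,000xg for 90 min. Soluble protein was quantified by TMTpro 16plex LC-MS/MS with channel sums equalised, and reported as log2 fold change in thermal stability against DMSO controls, with values from duplicates.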

[2] = compound: CC1=C(C=C(C=C1)NC(=O)C2=CC(=CC=C2)N(C)C)NC(=O)C3=CC=C(C=C3)O
Outline: as §1

[3] = compound: CC1=CC=C(C=C1)SC2=C3C=C(SC3=CN=C2)C(=O)N
Outline: as §1

[4] = compound: CC1=NC(=CC=C1)C2=C(N=C(N2)C(C)(C)C)C3=CC4=NC=CN=C4C=C3
Outline: as §1

Nexturastat A = compound: CCCCN(Cc1ccc(C(=O)NO)cc1)C(=O)Nc1ccccc1 [Nexturastat A]
Outline: as §1

vemurafenib = compound: CCCS(=O)(=O)Nc1ccc(F)c(C(=O)c2c[nH]c3ncc(-c4ccc(Cl)cc4)cc23)c1F [vemurafenib]
Outline: as §1

[5] = compound: CCCS(=O)(=O)Nc1ccc(F)c(C(=O)c2c[nH]c3ncc(Cl)cc23)c1F
Outline: as §1

[6] = compound: CCCc1cc(C)[nH]c(=O)c1CNC(=O)c1cc(-c2ccnc(N3CCN(C)CC3)c2)cc2c1cnn2C(C)C
Outline: as §1

givinostat = compound: CCN(CC)Cc1ccc2cc(COC(=O)Nc3ccc(C(=O)NO)cc3)ccc2c1 [givinostat]
Outline: as §1

barasertib = compound: CCN(CCCOc1ccc2c(Nc3cc(CC(=O)Nc4cccc(F)c4)[nH]n3)ncnc2c1)CCOP(=O)(O)O [barasertib]
Outline: as §1

[7] = compound: CC[C@@H]1C(=O)N(C)c2cnc(Nc3ccc(C(=O)NC4CCN(C)CC4)cc3OC)nc2N1C1CCCC1
Outline: as §1

volasertib = compound: CC[C@@H]1C(=O)N(C)c2cnc(Nc3ccc(C(=O)N[C@H]4CC[C@H](N5CCN(CC6CC6)CC5)CC4)cc3OC)nc2N1C(C)C [volasertib]
Outline: as §1

[8] = compound: CC[C@H](C)N1C=C(C2=C(C=C(C=C21)C3=CN=C(C=C3)N4CCNCC4)C(=O)NCC5=C(C=C(NC5=O)C)C)C
Outline: as §1

epoxomicin = compound: CC[C@H](C)[C@@H](C(=O)N[C@@H]([C@@H](C)O)C(=O)N[C@@H](CC(C)C)C(=O)[C@]1(CO1)C)NC(=O)[C@H]([C@@H](C)CC)N(C)C(=O)C [epoxomicin]
Outline: as §1

[9] = compound: CCn1c(C(=O)N(C2CC2)C2CC2)cc2c3c(ncn3C)c(Nc3cc(C)n(C)n3)nc21
Outline: as §1

[10] = compound: CCn1cc(-c2ccnc3[nH]c(-c4cccc(CN(C)C)c4)cc23)c(-c2ccc(NC(=O)N(C)C)cc2)n1
Outline: as §1

[11] = compound: CN(C)CC(=O)Nc1ccc2[nH]c(=O)c3ccccc3c2c1
Outline: as §1

rosiglitazone = compound: CN(CCOC1=CC=C(C=C1)C[C@H]2C(=O)NC(=O)S2)C3=CC=CC=N3 (racemic) [rosiglitazone]
Outline: as §1

[12] = compound: CN1C2=C(C3=C1C(=O)N(N=C3)CC4=CC(=CC=C4)N)SC(=C2)S(=O)C
Outline: as §1

[13] = compound: CN1CCC(CNc2ccc3ncc(-c4cccc(OC(F)(F)F)c4)n3n2)CC1
Outline: as §1

Sequence of UniProt O00629 (O00629 whole entry, looked up): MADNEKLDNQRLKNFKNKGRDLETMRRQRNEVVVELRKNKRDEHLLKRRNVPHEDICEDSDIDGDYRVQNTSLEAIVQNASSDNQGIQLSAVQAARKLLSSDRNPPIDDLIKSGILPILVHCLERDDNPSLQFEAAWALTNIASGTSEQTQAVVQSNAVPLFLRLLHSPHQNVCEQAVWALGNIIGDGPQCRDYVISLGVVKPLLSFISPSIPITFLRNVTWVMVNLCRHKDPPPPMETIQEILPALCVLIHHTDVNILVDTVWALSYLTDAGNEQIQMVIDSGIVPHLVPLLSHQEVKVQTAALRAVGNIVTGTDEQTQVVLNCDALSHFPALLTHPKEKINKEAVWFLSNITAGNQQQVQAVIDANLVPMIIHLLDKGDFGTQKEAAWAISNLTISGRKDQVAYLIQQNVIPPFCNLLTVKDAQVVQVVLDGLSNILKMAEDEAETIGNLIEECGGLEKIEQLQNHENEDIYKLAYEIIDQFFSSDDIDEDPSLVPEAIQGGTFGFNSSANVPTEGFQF
Sequence of UniProt Q9GZY8 (Q9GZY8 whole entry, looked up): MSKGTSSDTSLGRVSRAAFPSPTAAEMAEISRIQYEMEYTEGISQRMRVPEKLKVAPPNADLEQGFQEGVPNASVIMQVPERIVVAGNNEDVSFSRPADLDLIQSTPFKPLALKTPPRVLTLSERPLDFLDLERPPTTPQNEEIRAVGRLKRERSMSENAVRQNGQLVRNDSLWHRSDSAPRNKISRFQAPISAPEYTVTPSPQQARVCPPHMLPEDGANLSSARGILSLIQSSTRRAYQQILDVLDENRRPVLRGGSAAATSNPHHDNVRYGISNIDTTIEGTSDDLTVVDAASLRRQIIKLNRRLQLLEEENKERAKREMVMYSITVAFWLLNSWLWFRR
Sequence of UniProt P49441 (P49441 whole entry, looked up): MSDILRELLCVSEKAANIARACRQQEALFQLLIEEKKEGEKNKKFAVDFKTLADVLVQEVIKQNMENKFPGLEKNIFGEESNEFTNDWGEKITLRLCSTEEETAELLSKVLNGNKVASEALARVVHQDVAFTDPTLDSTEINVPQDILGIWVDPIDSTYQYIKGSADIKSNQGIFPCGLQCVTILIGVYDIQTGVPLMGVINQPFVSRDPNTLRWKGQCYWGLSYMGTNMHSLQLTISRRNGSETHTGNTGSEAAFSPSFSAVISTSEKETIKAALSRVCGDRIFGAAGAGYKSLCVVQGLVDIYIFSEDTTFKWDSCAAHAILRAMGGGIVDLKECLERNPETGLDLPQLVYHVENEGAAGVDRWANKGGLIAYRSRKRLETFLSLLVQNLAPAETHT
Sequence of UniProt O43766 (O43766 whole entry, looked up): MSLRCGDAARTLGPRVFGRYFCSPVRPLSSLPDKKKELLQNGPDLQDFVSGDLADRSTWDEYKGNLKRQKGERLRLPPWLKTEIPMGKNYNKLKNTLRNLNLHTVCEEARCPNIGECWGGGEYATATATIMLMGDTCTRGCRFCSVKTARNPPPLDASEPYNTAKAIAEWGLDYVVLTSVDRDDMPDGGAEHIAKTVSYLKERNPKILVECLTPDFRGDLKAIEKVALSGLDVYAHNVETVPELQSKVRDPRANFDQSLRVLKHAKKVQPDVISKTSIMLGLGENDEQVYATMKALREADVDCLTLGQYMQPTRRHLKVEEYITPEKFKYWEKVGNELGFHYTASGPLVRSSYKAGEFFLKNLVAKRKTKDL
Sequence of UniProt Q9H6V9 (Q9H6V9 whole entry, looked up): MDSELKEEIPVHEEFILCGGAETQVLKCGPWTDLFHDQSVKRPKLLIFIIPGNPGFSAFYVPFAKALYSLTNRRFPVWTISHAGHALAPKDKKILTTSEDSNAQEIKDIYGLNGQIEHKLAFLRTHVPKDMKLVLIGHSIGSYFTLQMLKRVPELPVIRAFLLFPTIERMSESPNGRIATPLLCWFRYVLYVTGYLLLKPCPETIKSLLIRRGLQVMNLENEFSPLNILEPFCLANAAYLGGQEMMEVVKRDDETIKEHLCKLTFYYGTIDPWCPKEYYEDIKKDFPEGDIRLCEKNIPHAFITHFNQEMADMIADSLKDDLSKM
Sequence of UniProt P27448 (P27448 whole entry, looked up): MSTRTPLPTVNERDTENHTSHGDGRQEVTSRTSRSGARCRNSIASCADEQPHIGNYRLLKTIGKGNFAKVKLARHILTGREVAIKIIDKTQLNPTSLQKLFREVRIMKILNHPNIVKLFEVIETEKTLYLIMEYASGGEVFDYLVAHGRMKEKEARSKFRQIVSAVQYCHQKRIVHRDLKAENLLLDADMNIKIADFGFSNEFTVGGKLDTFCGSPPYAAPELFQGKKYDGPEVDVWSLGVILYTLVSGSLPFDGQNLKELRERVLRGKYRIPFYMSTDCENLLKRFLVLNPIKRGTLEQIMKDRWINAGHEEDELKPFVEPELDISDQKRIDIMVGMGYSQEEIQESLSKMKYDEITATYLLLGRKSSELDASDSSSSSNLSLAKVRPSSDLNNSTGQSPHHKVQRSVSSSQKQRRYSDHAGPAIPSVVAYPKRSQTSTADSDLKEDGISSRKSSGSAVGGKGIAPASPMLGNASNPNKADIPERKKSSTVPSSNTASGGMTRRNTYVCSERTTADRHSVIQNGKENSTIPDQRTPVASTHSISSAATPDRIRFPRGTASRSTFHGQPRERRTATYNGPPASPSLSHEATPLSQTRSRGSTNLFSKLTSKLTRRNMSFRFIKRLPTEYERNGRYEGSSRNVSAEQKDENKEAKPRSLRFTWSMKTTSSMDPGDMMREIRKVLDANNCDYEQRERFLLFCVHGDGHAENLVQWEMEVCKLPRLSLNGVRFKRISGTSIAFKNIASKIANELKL
Sequence of UniProt Q9C0E8 (Q9C0E8 whole entry, looked up): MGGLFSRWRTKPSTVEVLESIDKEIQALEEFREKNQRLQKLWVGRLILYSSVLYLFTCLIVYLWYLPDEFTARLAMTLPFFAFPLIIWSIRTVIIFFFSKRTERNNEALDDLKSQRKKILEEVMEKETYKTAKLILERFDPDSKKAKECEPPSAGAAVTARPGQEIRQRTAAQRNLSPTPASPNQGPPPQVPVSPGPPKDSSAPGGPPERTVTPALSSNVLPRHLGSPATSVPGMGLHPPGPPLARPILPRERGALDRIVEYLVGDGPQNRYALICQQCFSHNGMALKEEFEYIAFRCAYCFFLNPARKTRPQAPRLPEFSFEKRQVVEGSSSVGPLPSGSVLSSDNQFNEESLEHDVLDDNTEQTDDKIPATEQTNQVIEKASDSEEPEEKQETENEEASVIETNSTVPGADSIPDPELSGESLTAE
Sequence of UniProt Q96GA3 (Q96GA3 whole entry, looked up): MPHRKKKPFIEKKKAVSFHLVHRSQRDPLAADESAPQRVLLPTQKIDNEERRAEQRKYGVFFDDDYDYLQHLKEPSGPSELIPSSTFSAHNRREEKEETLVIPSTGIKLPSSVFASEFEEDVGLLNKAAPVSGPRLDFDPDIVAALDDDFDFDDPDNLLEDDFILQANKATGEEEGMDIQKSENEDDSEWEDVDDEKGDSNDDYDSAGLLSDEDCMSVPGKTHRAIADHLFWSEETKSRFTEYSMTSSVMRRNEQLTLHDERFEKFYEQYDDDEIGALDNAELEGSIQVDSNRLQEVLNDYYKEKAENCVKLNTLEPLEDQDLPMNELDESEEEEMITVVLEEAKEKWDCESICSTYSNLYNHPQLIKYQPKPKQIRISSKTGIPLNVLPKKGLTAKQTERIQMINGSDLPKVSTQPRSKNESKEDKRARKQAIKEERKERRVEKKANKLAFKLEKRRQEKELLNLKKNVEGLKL
Sequence of UniProt Q14974 (Q14974 whole entry, looked up): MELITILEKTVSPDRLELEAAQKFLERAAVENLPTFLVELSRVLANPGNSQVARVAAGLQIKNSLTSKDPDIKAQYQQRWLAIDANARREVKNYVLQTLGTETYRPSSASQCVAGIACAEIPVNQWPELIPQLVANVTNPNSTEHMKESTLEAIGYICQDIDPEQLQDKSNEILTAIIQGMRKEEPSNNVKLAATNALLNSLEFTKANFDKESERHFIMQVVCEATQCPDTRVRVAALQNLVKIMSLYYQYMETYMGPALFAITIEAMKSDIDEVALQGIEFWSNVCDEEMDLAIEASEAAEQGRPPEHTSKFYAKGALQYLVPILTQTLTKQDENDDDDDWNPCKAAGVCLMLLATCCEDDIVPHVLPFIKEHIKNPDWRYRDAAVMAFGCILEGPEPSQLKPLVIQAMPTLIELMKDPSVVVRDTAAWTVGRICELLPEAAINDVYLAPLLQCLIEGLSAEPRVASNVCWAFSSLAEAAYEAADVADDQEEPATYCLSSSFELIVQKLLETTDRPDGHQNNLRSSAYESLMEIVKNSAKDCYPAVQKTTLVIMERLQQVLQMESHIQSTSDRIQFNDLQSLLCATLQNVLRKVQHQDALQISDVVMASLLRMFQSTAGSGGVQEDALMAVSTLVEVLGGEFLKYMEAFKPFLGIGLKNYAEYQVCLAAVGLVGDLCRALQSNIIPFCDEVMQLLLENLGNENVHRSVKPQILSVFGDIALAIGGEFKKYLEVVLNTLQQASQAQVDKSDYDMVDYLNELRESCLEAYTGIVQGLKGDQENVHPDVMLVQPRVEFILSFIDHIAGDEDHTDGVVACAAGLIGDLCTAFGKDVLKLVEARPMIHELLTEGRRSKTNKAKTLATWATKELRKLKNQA
Sequence of UniProt Q07666 (Q07666 whole entry, looked up): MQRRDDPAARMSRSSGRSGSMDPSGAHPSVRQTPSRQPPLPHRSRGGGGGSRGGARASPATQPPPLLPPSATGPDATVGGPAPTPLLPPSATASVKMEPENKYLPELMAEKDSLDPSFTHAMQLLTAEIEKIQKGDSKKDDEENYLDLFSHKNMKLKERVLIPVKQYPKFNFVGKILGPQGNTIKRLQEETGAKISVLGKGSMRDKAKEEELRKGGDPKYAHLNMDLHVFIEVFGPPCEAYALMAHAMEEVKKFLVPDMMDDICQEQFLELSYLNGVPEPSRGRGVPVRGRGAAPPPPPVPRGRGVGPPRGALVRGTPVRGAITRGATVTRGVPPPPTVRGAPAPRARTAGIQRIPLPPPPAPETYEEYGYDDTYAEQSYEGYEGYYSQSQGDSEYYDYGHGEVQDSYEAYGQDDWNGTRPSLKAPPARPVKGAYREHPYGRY

Target	log2 fold change [1]	log2 fold change [2]	log2 fold change [3]	log2 fold change [4]	log2 fold change (Nexturastat A)	log2 fold change (vemurafenib)	log2 fold change [5]	log2 fold change [6]	log2 fold change (givinostat)	log2 fold change (barasertib)	log2 fold change [7]	log2 fold change (volasertib)	log2 fold change [8]	log2 fold change (epoxomicin)	log2 fold change [9]	log2 fold change [10]	log2 fold change [11]	log2 fold change (rosiglitazone)	log2 fold change [12]	log2 fold change [13]
INPP1 (UniProt P49441)	0.039	0.016	0.054	0.052	0.061	0.031	-0.071	0.079	-0.032	-0.03	0.011	-0.042	0.028	0.052	0.005	-0.011	-0.047	0.002	0.014	-0.296 (active)
LIAS (UniProt O43766)	-0.044	0.119	-0.128	-0.002	-0.057	-0.013	-0.13	-0.01	-0.06	-0.001	0.051	0.055	-0.021	-0.011	0.027	-0.044	-0.043	0.003	-0.052	0.057
KPNA4 (UniProt O00629)	0.016	0.007	0.017	0.045	-0.008	0.031	0.038	0.023	0.006	0.007	-0.008	-0.251	0.033	-0.008	0.038	0.029	0	0.01	-0.066	-0.052
MED16 (UniProt Q9Y2X0)	-0.025	-0.044	-0.046	0.036	0.162	-0.017	0.046	0.014	0.076	-0.03	0.128	0.101	0.004	-0.262	-0.002	0.031	0.086	0.05	0.087	0.06
MFF (UniProt Q9GZY8)	-0.036	0.002	0.039	0.02	0.006	-0.013	0.018	-0.117	0.033	0.036	-0.007	0	-0.046	0.037	0	0.043	-0.031	0.035	0.031	-0.386 (active)
KRAS isoform 2 (UniProt P01116)	-0.034	0.046	-0.023	-0.026	-0.063	-0.03	-0.093	-0.073	0.014	0.003	0.08	0.026	-0.047	0.027	-0.007	-0.073	0	0.038	0.062	0.141
LDAH isoform 2 (UniProt Q9H6V9)	-0.026	-0.008	0	-0.024	0.032	0.044	0.024	-0.04	0.059	0.031	-0.062	-0.374 (active)	0.007	-0.052	-0.011	-0.148	0.049	-0.031	-0.137	-0.688 (active)
IMMT isoform 4 (UniProt Q16891)	0.009	0.012	0.032	0.032	-0.027	-0.007	0.002	-0.045	-0.022	0.001	-0.131	-0.099	0.013	0.035	0.015	-0.004	0.002	0.002	-0.047	-0.325 (active)
LTV1 (UniProt Q96GA3)	0.044	-0.04	-0.04	-0.035	0.248	-0.075	-0.008	-0.011	-0.025	-0.075	0.09	0.004	0.06	-0.109	0.021	0.023	-0.049	-0.032	0.189	0.104
LYN (UniProt P07948)	0.195	-0.053	-0.036	0.037	0.293	-0.016	-0.143	-0.22	0.211	-0.057	-0.016	-0.023	0.033	0.039	0.037	-0.095	-0.024	-0.009	0.144	-0.03
MARK3 (UniProt P27448)	-0.017	0.02	0.067	-0.029	0.074	0	0.004	0.077	0.038	0.023	-0.057	-0.078	0.097	0.019	-0.03	-0.019	0.055	0.049	0.051	-0.549 (active)
MAP2K2 (UniProt P36507)	-0.018	0.013	0.009	0.028	-0.001	-0.008	-0.002	0.17	0.014	0.011	-0.12	0.084	0.077	0.044	-0.02	-0.06	0.022	0.04	-0.056	-0.1
KHDRBS1 (UniProt Q07666)	0.086	-0.006	-0.082	0.111	0.077	0.075	-0.068	0.034	0.005	-0.106	0.148	0.106	0.074	-0.029	0.016	-0.096	-0.007	-0.028	-0.04	0.116
IWS1 (UniProt Q96ST2)	-0.083	0.007	-0.015	-0.02	0.029	0.046	-0.003	-0.017	0.051	0.002	0.048	0.034	0.029	0.006	-0.14	0.021	0.046	0.029	0	-0.054
LNPK (UniProt Q9C0E8)	-0.011	0.01	-0.038	0.016	-0.023	-0.042	-0.027	-0.028	-0.018	0.012	0.02	0.024	-0.038	-0.007	-0.032	0.018	-0.042	0.01	0.012	0.059
KPNB1 (UniProt Q14974)	0.049	-0.041	0	-0.015	0.119	0.07	0.076	0.052	0.085	0.02	-0.105	-0.432 (active)	0.04	0.04	0.009	0.016	0.048	0.027	0.102	-0.212
